Assay [1] concerns the target Estrogen receptor (Homo sapiens) (UniProt P03372). The assay is described as follows: qHTS assay for small molecule antagonists of estrogen receptor alpha signaling (AID 588513; active = well fitted curve in the direction sought with a large enough effect in the signal ratio, with a control signal flat, not every such curve was filed as active; the % refers to the signal ratio; note: % is set by controls: 0 for no effect and ±100 for the full control effect). The procedure, abridged: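 ER-alpha-UAS-bla GripTite HEK 293 cells in 2% charcoal/dextran-treated FBS medium; compounds titrated (1:2, duplicate), then stimulated with 0.5 nM 17-beta-estradiol for 18 h at 37C. CCF4 beta-lactamase fluorescence; Hill-fit IC50 and efficacy.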

Assay [2] shares this target. Put plainly: qHTS assay for small molecule agonists of estrogen receptor alpha signaling (AID 588514).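 Note: 0% = vehicle only and 100% = reference agonist; nearly all actives have a fitted effect of over 70% in size.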 Put shortly:
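Reporter-gene assay. […] controls beta-lactamase in HEK 293 GripTite cells; after 18 hrs with compound, CCF4 substrate is added for 2 hrs and fluorescence is read.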

Assay [3] can be described thus: qHTS assay for small molecule antagonists of peroxisome proliferator-activated receptor delta signaling (AID 588535).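 Note: cells co-treated with a PPAR-delta agonist as stimulator during compound exposure.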 Conditions: HEK293T PPARd-UAS-bla, beta-lactamase FRET ratio, 18 h; 460 nm channel. Put shortly:
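Cell-based beta-lactamase assay in antagonist mode: 4000 HEK293T PPAR-delta-UAS-bla cells per well, 5 hr preincubation then 18 hr compound incubation at 37 C. IC50 obtained by Hill equation fitting.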
Background: Quantitative high-throughput screening tests each substance at several concentrations.

In assay [4] the target is Peroxisome proliferator-activated receptor gamma (Homo sapiens) (UniProt P37231). Put plainly: qHTS assay for small molecule agonists of peroxisome proliferator-activated receptor gamma signaling (AID 588536; active = well fitted curve in the direction sought with a large enough effect in the signal ratio, with a control signal flat, not every such curve was filed as active; the % refers to the signal ratio;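 note: 0% = DMSO basal wells and 100% = rosiglitazone at 2 µM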). Put shortly: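 GeneBLAzer PPAR-gamma-UAS-bla HEK293 cells in 1% charcoal/dextran-treated FBS medium were treated 16 h at 37 C with compounds. Beta-lactamase activity was read by CCF4 ratio (460/530 nm). Response was normalized to 2 uM rosiglitazone (100%) and DMSO, then Hill-fitted for EC50 and efficacy.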

Assay [5] has the same target. The assay is described as follows: qHTS assay for small molecule antagonists of peroxisome proliferator-activated receptor gamma signaling (AID 588537; active = well fitted inhibition curve with a large enough effect in the signal ratio, with a control signal flat, not every such curve was filed as active; the % refers to the signal ratio;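 note: reporter cells co-stimulated with 50 nM rosiglitazone agonist during compound treatment; % of control where 0% means no effect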). The procedure, abridged:
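Inhibitors of agonist-stimulated UAS-bla reporter activity were sought in HEK293 cells; rosiglitazone (50 nM) defined full signal and DMSO baseline. Curves fitted to Hill model gave IC50 and efficacy.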

For assay [6], the target named is Vitamin D3 receptor (Homo sapiens) (UniProt P11473). The assay is described as follows: qHTS assay for small molecule antagonists of vitamin D receptor signaling (AID 588541).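 Note: receptor activated by calcitriol during compound treatment; series mostly up to about 77 µM; % is set by controls: 0 for no effect and ±100 for the full control effect.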 Put shortly: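 Antagonist-mode beta-lactamase reporter assay: HEK293T VDR-UAS-bla cells were exposed to titrated compound alongside 1-alpha,25-dihydroxyvitamin D3 at 3 nM final for 16 h. Values were normalized to the 50 nM agonist control and DMSO basal, with IC50 and efficacy from Hill equation fits.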

Assay [7] is described as follows: qHTS assay for small molecule agonists of retinoid X receptor alpha signaling (AID 588544).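 For activation: 0% = DMSO basal wells and 100% = reference agonist.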 Conditions: HEK293T RXRa-UAS-bla, beta-lactamase reporter, 18 h; 530 nm emission.
Assay [8] has as its target Thyroid hormone receptor beta (Homo sapiens) (UniProt P10828). The assay is described as follows: qHTS assay for small molecule agonists of thyroid hormone receptor beta signaling (AID 588545).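 Note: 0% = DMSO only and 100% = 10 nM T3.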 Put shortly:
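Beta-lactamase reporter activity under TR response element control is measured in HEK 293 cells after 18 hrs compound exposure. Signal is ratiometric CCF4 fluorescence, 460/530 nm.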

A short description of assay [9]: qHTS assay for small molecule antagonists of retinoid X receptor alpha signaling (AID 588546; active = well fitted inhibition curve with a large enough effect in the signal ratio, with a control signal flat, not every such curve was filed as active; the % refers to the signal ratio;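 note: cells stimulated with 9-cis-retinoic acid as agonist; % is set by controls: 0 for no effect and ±100 for the full control effect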). Conditions: HEK293T RXRa-UAS-bla, beta-lactamase ratio, antagonist mode; measured here: W530 green channel, cytotoxicity proxy. The procedure, abridged: (§1)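 Beta-lactamase reporter inhibition, read as CCF4 fluorescence ratio (ex 405, em 460/530 nm) after 2 h at RT. HEK293T UAS-bla cells, 2500/well, were stimulated with 9-cis-RA at 500 or 100 nM final alongside test compound for 18 h at 37 C.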

Assay [10] can be described thus: qHTS assay for environmental chemicals that activate the Aryl hydrocarbon Receptor (AhR) signaling pathway (AID 651777; active = well fitted curve in the direction sought with a large enough effect; an effect the other way counts as inactive or inconclusive; note: % of control where 0% means no effect; nearly all actives have a fitted effect of over 15% in size). Conditions: 1A2-DRE human hepatoma cells, luciferase, 24 h; activation: stronger effect = higher value. The procedure, abridged: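 Human hepatoma 1A2-DRE cells, stably carrying a dioxin response element and CYP1A2 promoter driving luciferase, were exposed to compounds for 24 hr at 37 C and 5% CO2. Luciferase signal was then read after 30 min One-Glo at room temperature.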

The target of assay [11] is Peroxisome proliferator-activated receptor alpha (Homo sapiens) (UniProt Q07869). Put plainly: qHTS assay for small molecule agonists of the peroxisome proliferator-activated receptor alpha (PPARalpha) signaling pathway (AID 651778; active = well fitted curve in the direction sought with a large enough effect; an effect the other way counts as inactive or inconclusive; note: % of control where 0% means no effect). Conditions: PathHunter PPARalpha complementation, chemiluminescence, 6 h; max response: stronger effect = higher value. Put shortly:
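Chemiluminescence from complemented enzyme reported PPARalpha activation in cells after 6 hr of compound treatment at 37 C. The detection reagent was incubated for 60 min at room temperature, and compounds were scored as agonists.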

Assay [12] can be described thus: qHTS assay for small molecule agonists of the antioxidant response element (ARE) signaling pathway measured by Nrf2-dependant transcriptional activity - cell viability counter screen (AID 720653; active = well fitted curve in the direction sought with a large enough effect in the repeat runs; an effect the other way counts as inactive or inconclusive; note: % is set by controls: 0 for no effect and ±100 for the full control effect). Conditions: ARE-bla HepG2 viability, CellTiter-Glo ATP luminescence, 16 h; max response: stronger effect = lower value. Put shortly: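 Cytotoxicity counter screen: intracellular ATP quantified by CellTiter-Glo luminescence in the same ARE-bla HepG2 plates, after 16 h compound exposure and a 2 h beta-lactamase substrate step.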

Assay [13] is described as follows: qHTS assay for cell viability of HEK293 cells (AID 743288; active = well fitted curve in the direction sought with a large enough effect; an effect the other way counts as inactive or inconclusive; note: % is set by controls: 0 for no effect and ±100 for the full control effect; nearly all actives have a fitted effect of over 50% in size). Conditions: ATP luminescence (CellTiter-Glo), 18 h; max response: stronger effect = lower value. Put shortly:
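Parental HEK293 cells, 2,000 per well, preincubated at least 5 h at 37 C, then exposed to compounds in DMSO for 18 h at 37 C. Viability by CellTiter-Glo ATP luminescence after 30 min at room temperature.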

The nature of assay [14]: qHTS assay for cell viability of the p53RE-bla HCT-116 cell line (AID 743292; active = well fitted curve in the direction sought with a large enough effect; an effect the other way counts as inactive or inconclusive; note: % is set by controls: 0 for no effect and ±100 for the full control effect; nearly all actives have a fitted effect of over 55% in size). The procedure, abridged:
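CellSensor p53RE-bla HCT-116 cells, 4,000/well, preincubated 5 h at 37 C, then exposed to compounds in DMSO for 16 h at 37 C. Viability read as CellTiter-Glo luminescence (intracellular ATP) after 30 min at room temperature.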

For assay [15], the target named is Nuclear receptor subfamily 1 group I member 2 (Rattus norvegicus) (UniProt Q9R1A7). Put plainly: qHTS assay for small molecule activators of the rat pregnane X receptor (rPXR) signaling pathway (AID 651751; call rule not given here; note: 0% is about no effect). Conditions: rPXR reporter cells, luciferase (One-Glo), 24 h.
A short description of assay [16]: qHTS assay for small molecule activators of the human pregnane X receptor (PXR) signaling pathway (AID 720659; call rule not given here; note: 0% is about no effect).
Assay [17] concerns the target Vitamin D3 receptor (Homo sapiens) (UniProt P11473). The assay is described as follows: qHTS assay for small molecule agonists of vitamin D receptor signaling (AID 588543).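 Note: 0% = DMSO basal and 100% = reference agonist control.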 The procedure, abridged: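 VDR-UAS-bla HEK293T cells, 2000/well, 2% charcoal-stripped FBS; compound titration 16 h at 37 C; CCF4 beta-lactamase ratio read. Normalized to 50 nM 1-alpha,25-dihydroxyvitamin D3 (100%) and DMSO; Hill fit gives EC50, efficacy.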

In assay [18] the target is Retinoic acid receptor RXR-alpha (Homo sapiens) (UniProt P19793). Put plainly: qHTS assay for small molecule agonists of retinoid X receptor alpha signaling (AID 588544).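 For activation: 0% = DMSO basal wells and 100% = reference agonist.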
For assay [19] the target is unchanged. Put plainly: qHTS assay for small molecule antagonists of retinoid X receptor alpha signaling (AID 588546).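 Note: cells stimulated with 9-cis-retinoic acid as agonist; % is set by controls: 0 for no effect and ±100 for the full control effect.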 Conditions: HEK293T RXRa-UAS-bla, beta-lactamase ratio, antagonist mode. Put shortly: as §1
Assay [20] can be described thus: qHTS assay for small molecule activators of the nuclear factor-kappa B (NF-kB) signaling pathway (AID 651749; active = well fitted activation curve with a large enough effect in the signal ratio; the % refers to the signal ratio; note: series mostly up to about 77 µM; % of control where 0% means no effect). Conditions: NF-kB-bla ME-180 cells, beta-lactamase FRET ratio, 16 h; activation: stronger effect = higher value. The procedure, abridged:
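Stably transfected ME-180 line; NF-kB response element upstream of beta-lactamase. Treatment: compound or DMSO, 16 hr. Detection: fluorescent FRET substrate.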

Results filed as inconclusive are left out. Calls of active or inactive are those of the source. Unless noted, calls come from the whole dose curve.

Sequence of Thyroid hormone receptor beta (Homo sapiens) (P10828 whole entry, looked up): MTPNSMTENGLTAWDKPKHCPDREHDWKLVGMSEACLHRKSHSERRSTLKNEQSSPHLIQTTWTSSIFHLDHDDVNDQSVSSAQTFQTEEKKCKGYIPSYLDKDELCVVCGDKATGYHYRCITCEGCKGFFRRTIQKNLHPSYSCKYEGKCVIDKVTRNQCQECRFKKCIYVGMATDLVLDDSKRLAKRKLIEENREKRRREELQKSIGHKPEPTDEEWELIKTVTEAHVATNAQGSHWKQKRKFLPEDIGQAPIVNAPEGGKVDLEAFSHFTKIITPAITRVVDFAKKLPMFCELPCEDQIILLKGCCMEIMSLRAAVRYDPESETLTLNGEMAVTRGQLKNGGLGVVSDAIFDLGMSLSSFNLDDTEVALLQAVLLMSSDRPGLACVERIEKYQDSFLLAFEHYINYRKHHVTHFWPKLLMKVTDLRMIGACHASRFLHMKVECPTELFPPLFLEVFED
Sequence of Retinoic acid receptor RXR-alpha (Homo sapiens) (P19793 whole entry, looked up): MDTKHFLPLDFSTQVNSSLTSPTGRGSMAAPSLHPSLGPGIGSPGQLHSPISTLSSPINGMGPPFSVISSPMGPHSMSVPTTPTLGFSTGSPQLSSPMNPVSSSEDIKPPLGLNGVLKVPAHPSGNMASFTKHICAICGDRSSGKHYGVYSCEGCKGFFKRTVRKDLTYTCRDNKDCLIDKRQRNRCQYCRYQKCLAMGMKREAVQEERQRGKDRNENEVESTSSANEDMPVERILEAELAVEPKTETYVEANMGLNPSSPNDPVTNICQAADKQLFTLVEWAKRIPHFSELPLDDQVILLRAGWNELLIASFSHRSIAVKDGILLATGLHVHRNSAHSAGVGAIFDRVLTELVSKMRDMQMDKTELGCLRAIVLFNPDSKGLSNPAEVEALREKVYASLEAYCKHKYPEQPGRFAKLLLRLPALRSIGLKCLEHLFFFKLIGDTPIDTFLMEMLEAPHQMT
Sequence of Peroxisome proliferator-activated receptor gamma (Homo sapiens) (P37231 whole entry, looked up): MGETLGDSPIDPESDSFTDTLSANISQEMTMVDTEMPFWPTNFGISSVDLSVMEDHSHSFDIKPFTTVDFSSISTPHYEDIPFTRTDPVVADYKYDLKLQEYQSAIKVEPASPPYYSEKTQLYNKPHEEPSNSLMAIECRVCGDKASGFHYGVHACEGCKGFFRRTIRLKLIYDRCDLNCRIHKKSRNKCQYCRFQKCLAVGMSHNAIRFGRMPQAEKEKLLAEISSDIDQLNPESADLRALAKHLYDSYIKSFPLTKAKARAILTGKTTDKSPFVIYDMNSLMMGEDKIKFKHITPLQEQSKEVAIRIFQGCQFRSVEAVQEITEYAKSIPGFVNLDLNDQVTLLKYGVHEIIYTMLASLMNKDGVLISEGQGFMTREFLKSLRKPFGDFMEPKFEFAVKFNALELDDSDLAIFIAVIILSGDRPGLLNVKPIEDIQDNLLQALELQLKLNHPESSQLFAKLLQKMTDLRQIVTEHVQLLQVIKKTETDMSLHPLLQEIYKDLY
Sequence of Nuclear receptor subfamily 1 group I member 2 (Rattus norvegicus) (Q9R1A7 whole entry, looked up): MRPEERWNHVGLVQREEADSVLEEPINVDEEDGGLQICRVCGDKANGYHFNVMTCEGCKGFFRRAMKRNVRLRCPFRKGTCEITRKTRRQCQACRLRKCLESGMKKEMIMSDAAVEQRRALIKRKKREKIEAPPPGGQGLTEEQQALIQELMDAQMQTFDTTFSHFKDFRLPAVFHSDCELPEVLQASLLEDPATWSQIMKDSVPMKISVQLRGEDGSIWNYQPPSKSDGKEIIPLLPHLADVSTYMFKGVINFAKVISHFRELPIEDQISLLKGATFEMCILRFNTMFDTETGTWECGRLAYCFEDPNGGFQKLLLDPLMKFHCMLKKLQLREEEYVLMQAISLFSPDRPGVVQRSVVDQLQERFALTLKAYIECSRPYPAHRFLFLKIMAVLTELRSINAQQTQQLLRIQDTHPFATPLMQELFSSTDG
Sequence of Vitamin D3 receptor (Homo sapiens) (P11473 whole entry, looked up): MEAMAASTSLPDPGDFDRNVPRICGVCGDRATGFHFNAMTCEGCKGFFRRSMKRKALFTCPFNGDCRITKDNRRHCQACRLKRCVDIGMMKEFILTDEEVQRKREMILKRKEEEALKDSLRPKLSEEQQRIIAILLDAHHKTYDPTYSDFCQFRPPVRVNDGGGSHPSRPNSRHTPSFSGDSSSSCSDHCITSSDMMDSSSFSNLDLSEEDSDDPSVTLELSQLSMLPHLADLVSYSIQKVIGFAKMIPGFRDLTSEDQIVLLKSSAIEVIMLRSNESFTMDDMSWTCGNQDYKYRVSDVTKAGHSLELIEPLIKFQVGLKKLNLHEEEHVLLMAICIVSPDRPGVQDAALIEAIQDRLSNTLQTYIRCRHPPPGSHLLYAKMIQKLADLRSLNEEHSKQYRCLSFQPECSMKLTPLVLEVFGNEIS
Sequence of Estrogen receptor (Homo sapiens) (P03372 whole entry, looked up): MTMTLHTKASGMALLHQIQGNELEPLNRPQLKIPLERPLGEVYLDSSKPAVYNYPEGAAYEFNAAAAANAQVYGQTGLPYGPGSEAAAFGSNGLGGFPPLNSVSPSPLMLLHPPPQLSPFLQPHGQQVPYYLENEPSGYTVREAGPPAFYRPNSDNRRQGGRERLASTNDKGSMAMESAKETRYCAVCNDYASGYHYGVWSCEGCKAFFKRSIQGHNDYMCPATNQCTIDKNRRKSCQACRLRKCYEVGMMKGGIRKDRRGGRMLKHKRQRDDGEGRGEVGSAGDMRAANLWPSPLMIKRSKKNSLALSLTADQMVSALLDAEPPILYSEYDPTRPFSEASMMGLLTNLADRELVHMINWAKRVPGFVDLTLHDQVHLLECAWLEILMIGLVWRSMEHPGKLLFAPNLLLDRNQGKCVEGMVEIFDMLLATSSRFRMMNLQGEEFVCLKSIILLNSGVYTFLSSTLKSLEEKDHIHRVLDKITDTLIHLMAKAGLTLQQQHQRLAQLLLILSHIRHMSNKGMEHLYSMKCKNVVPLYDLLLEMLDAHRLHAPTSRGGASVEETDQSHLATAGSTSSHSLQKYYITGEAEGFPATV
Sequence of Peroxisome proliferator-activated receptor alpha (Homo sapiens) (Q07869 whole entry, looked up): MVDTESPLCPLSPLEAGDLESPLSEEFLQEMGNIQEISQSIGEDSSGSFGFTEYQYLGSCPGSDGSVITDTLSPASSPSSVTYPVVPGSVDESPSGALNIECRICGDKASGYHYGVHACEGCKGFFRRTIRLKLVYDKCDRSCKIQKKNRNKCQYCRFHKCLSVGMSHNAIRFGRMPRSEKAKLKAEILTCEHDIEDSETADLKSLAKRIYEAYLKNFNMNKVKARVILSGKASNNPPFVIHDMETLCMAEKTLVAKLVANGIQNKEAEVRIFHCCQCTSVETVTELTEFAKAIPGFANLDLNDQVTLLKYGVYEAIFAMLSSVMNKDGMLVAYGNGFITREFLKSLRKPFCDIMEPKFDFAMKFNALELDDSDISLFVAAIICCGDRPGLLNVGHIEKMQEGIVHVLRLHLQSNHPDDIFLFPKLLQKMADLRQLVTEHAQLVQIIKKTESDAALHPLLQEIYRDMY

On to `N[C@@H]1[C@@H](O)[C@H](O)[C@@H](CO)O[C@H]1O`, for which the Potency result in [1], in assay [2], in assay [5], in assay [6], in [8] and in assay [14] was “inactive” throughout. Further, the max response in assay [3] was 8.04%; in assay [7], -2.29%; in assay [9] it was -16.6%; in [11], -1.62% (inactive); in assay [12], -11.9% (inactive); in [13], -8.29% (inactive). In addition, in assay [15], the max response was -3.38% (inactive). In addition, the call in assay [4] and in assay [16] was inactive. The activation in [10] is 2.2% (inactive).

With `CC1(C)CC(NCCCCCCNC2CC(C)(C)NC(C)(C)C2)CC(C)(C)N1`, the Potency result in [1], in assay [2], in assay [5], in assay [18], in [8] and in [14] was “inactive” each time. For the same compound, the outcome in assay [4], in assay [17] and in assay [16] was inactive. Moreover, the max response in assay [7] was -2.83%; in assay [9], -10.1%; in [19] it was 2.64% (inactive); in [11], -0.876% (inactive); in assay [12] it was -7.27% (inactive); in assay [13] it was -6.6% (inactive). In assay [15], the max response was 1.41% (inactive). The results for the activation in assay [20] and in [10] were -3.22% (inactive) and 0.472% (inactive), respectively.

As for `NN(c1ccccc1)c1ccccc1`, the Potency result in assay [1], in [2], in assay [5], in assay [6], in assay [18] and in assay [8] was “inactive” throughout. For the same compound, the Potency result in assay [14] is “inactive”. In addition, the max response was 23.6% in [3]; -8.85% in assay [7]; -11.7% in assay [9]; -14.4% (inactive) in [19]; -1.16% (inactive) in [11]; -7.4% (inactive) in assay [12]. For the same compound, the max response in [13] was -10.4% (inactive); in assay [15] it was 1.92% (inactive). Further, the call in assay [4] and in assay [17] was inactive. Besides, the activation in [20] was -2.86% (inactive); in assay [10], 3.15% (inactive).

Consider `CCCCCCCCCCCCCc1ccccc1`, for which the Potency entry in [1], in [2], in [5], in assay [6], in assay [18] and in assay [8] was “inactive” in each case. In assay [14], the Potency entry was “inactive”. Also, the max response in [3] was 21.6%; in assay [7], -8.78%; in assay [9], -13.4%; in [11], -0.643% (inactive); in assay [12], -7.31% (inactive); in [13], 4.66% (inactive). Moreover, in assay [15], the max response was 0.527% (inactive). Also, the result in assay [4], in [17] and in assay [16] was inactive. The activation in assay [20] was -0.242% (inactive); in [10] it was 2.83% (inactive).

On to `Cl[Si](Cl)(c1ccccc1)c1ccccc1`, for which the Potency result in [1], in assay [2], in assay [5], in [8] and in [14] was “inactive” throughout. Also, the max response in assay [3] was 5.91%; in assay [7], -17.4%; in assay [9] it was -8.47%; in assay [19], -0.846% (inactive); in [11] it was 5.98% (inactive); in assay [12], -10.9% (inactive). In addition, the max response in assay [13] was 1.19% (inactive). The call in [4] and in assay [17] was inactive. For the same compound, the activation in assay [10] was -1.05% (inactive).

Turning to `CC(C)c1ccc2cc(C(C)C)ccc2c1`, the Potency entry in [1], in assay [2], in [5], in [6], in assay [8] and in assay [14] was “inactive” in each case. The compound was called inactive in [17] and in [16]. Further, the max response in assay [9] is -11.7%; in assay [19] it was -6.87% (inactive); in assay [11] it was -0.981% (inactive); in [12], 7.43% (inactive); in assay [13] it was -0.947% (inactive); in assay [15], 1.57% (inactive). Besides, the activation is -0.342% (inactive) in assay [20] and 1.48% (inactive) in assay [10].

`C/C=C/C=C/CCCCCCCO`: the Potency result in [1], in assay [2], in assay [5], in [6], in assay [18] and in assay [8] was “inactive” each time. Further, the Potency entry in [14] is “inactive”. The max response in assay [3] is 19.3%; in [7] it was 11.1%; in [9], 19.5%; in assay [19] it was -19.2% (inactive); in assay [11], 0.881% (inactive); in assay [12], -8.82% (inactive). The figures for the max response in assay [13] and in assay [15] were -6.91% (inactive) and -0.307% (inactive), respectively. Besides, the compound was classed as inactive in assay [17] and in assay [16]. Further, the activation in [20] was -0.666% (inactive); in [10], -1.79% (inactive).
